# Reference: the supplement of paper PMC8728848
# The sample as a whole holds a higher share of the strongest signals than the screen did.
# B1: PX9937A-bvu-521-23-521 (Bacteroides vulgatus) (protein)
# chain: LDLAPEDYYGAGNFWKEASQPKAFMLGLHAQLRSYYDMFYTLGELRGGTQRVGTSSLNTSLNYADIRSQNISEDIPGISNWNGLYSPIMQVNHFIQEVENGCTFLDDATRSRYLGQAYGMRALYYFMLYRTFGGVPLITKVDILDGKPSADKFYVERATPEATMEFIKADINKSENYFGNNTSFDAYDWSRYATLMLKAEIYMWAAKVSITGFTATGATDLQTAKTALSGIIGHFELMDNFASIFSCDNKKNTEIIFAMPFIEGEASNDGGRFLYQDAVFLGQAYGRNGKVIEKDTLNLKGTGGVFRDEYTEDFWKTFKEGDSRRDATFMEYYMKNDNGTLSEFGCVMKKRIGTINSNDNRIYISDIPVYRYADALLMMAEIENGLNNPCASYINEVRKRAYGDTFEENKYTEGSYAENELAILQERDKEFVSEGKRWFDVLRMHDASGRSLVFSANANYPGTNPILGTEEAYKMLWPVNIGTLNVNPLLTQTPGYGKK
# Key:
# Test in all cases: glycan array binding signal (z-score within array); higher = stronger binding
# Conditions in all cases: glycan notation: IUPAC condensed, linker removed
# GalNAc(b1-4)GlcNAc = target: GalNAc(b1-4)GlcNAc
# Summary of the method: (§1)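 Glycan array binding is given as a within-array Z-score, which can be read as non-binding when negative. The arrays, 3228 of them, came from the Consortium for Functional Glycomics database and were retained only where the protein sequence was available. Z-scores were averaged across arrays of the same protein sequence at different concentrations or buffers and across linkers.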
# [1] = target: GlcNAc(b1-2)Man(a1-3)[GlcNAc(b1-4)][GlcNAc(b1-2)Man(a1-6)]Man(b1-4)GlcNAc(b1-4)[Fuc(a1-6)]GlcNAc
# Summary of the method: as §1
# GlcNAc(b1-3)Fuc = target: GlcNAc(b1-3)Fuc
# Summary of the method: as §1
# [2] = target: GlcNAc(b1-3)Gal(b1-4)GlcNAc(b1-2)Man(a1-3)[GlcNAc(b1-3)Gal(b1-4)GlcNAc(b1-2)Man(a1-6)]Man(b1-4)GlcNAc(b1-4)GlcNAc
# Summary of the method: as §1
# [3] = target: GlcNAc(b1-3)Gal(b1-4)GlcNAc(b1-3)Gal(b1-4)GlcNAc(b1-3)Gal(b1-4)GlcNAc(b1-2)[GlcNAc(b1-3)Gal(b1-4)GlcNAc(b1-3)Gal(b1-4)GlcNAc(b1-3)Gal(b1-4)GlcNAc(b1-6)]Man(a1-6)[GlcNAc(b1-3)Gal(b1-4)GlcNAc(b1-3)Gal(b1-4)GlcNAc(b1-3)Gal(b1-4)GlcNAc(b1-2)Man(a1-3)]Man(b1-4)GlcNAc(b1-4)[Fuc(a1-6)]GlcNAc
# Summary of the method: as §1
# [4] = target: GlcNAc(b1-3)Gal(b1-4)GlcNAc(b1-3)Gal(b1-4)GlcNAc(b1-3)Gal(b1-4)GlcNAc(b1-3)Gal(b1-4)GlcNAc(b1-2)Man(a1-3)[GlcNAc(b1-3)Gal(b1-4)GlcNAc(b1-3)Gal(b1-4)GlcNAc(b1-3)Gal(b1-4)GlcNAc(b1-3)Gal(b1-4)GlcNAc(b1-2)Man(a1-6)]Man(b1-4)GlcNAc(b1-4)[Fuc(a1-6)]GlcNAc
# Summary of the method: as §1
# [5] = target: GlcNAc(b1-3)Gal(b1-4)GlcNAc(b1-6)[GlcNAc(b1-3)]Gal(b1-4)GlcNAc
# Summary of the method: as §1
# Kdn(a2-3)Gal(b1-3)GalNAc = target: Kdn(a2-3)Gal(b1-3)GalNAc
# Summary of the method: as §1
# Kdn(a2-3)Gal(b1-4)Glc = target: Kdn(a2-3)Gal(b1-4)Glc
# Summary of the method: as §1
# [6] = target: Man(a1-2)Man(a1-3)[Man(a1-2)Man(a1-6)]Man(a1-6)[Man(a1-2)Man(a1-2)Man(a1-3)]Man(b1-4)GlcNAc(b1-4)GlcNAc
# Summary of the method: as §1
# Man(a1-6)Man = target: Man(a1-6)Man
# Summary of the method: as §1
# [7] = target: Neu5Ac(a2-3)Gal(b1-3)GalNAc(b1-4)[Neu5Ac(a2-8)Neu5Ac(a2-3)]Gal(b1-4)Glc
# Summary of the method: as §1
# Neu5Ac(a2-3)Gal(b1-4)Glc = target: Neu5Ac(a2-3)Gal(b1-4)Glc
# Summary of the method: as §1
# [8] = target: Neu5Ac(a2-3)Gal(b1-4)GlcNAc(b1-2)Man(a1-3)[GlcNAc(b1-4)][Neu5Ac(a2-3)Gal(b1-4)GlcNAc(b1-2)Man(a1-6)]Man(b1-4)GlcNAc(b1-4)GlcNAc
# Summary of the method: as §1
# [9] = target: Neu5Ac(a2-3)Gal(b1-4)GlcNAc(b1-2)[Neu5Ac(a2-3)Gal(b1-4)GlcNAc(b1-6)]Man(a1-6)[Neu5Ac(a2-3)Gal(b1-4)GlcNAc(b1-2)Man(a1-3)][GlcNAc(b1-4)]Man(b1-4)GlcNAc(b1-4)GlcNAc
# Summary of the method: as §1
# [10] = target: Neu5Ac(a2-3)Gal(b1-4)[Fuc(a1-3)]GlcNAc(b1-6)[Gal(b1-3)]GalNAc
# Summary of the method: as §1
# [11] = target: Neu5Ac(a2-6)Gal(b1-4)GlcNAc(b1-2)Man(a1-6)Man(b1-4)GlcNAc(b1-4)GlcNAc
# Summary of the method: as §1
# [12] = target: Neu5Ac(a2-6)Gal(b1-4)GlcNAc(b1-2)Man(a1-6)[GlcNAc(b1-2)Man(a1-3)]Man(b1-4)GlcNAc(b1-4)GlcNAc
# Summary of the method: as §1
# [13] = target: Neu5Ac(a2-6)Gal(b1-4)GlcNAc(b1-3)Gal(b1-4)GlcNAc(b1-3)Gal(b1-4)GlcNAc(b1-2)Man(a1-3)[Neu5Ac(a2-6)Gal(b1-4)GlcNAc(b1-3)Gal(b1-4)GlcNAc(b1-3)Gal(b1-4)GlcNAc(b1-2)Man(a1-6)]GalNAc
# Summary of the method: as §1
# [14] = target: Neu5Ac(a2-6)Gal(b1-4)GlcNAc(b1-3)GalNAc
# Summary of the method: as §1
# [15] = target: Neu5Ac(a2-6)GalNAc(b1-4)GlcNAc6S
# Summary of the method: as §1
# [16] = target: Neu5Ac(a2-8)Neu5Gc(a2-3)Gal(b1-4)GlcNAc
# Summary of the method: as §1
# [17] = target: Neu5Ac9Ac(a2-3)Gal(b1-4)GlcNAc
# Summary of the method: as §1
# [18] = target: Neu5Ac9Ac(a2-6)Gal(b1-4)GlcNAc
# Summary of the method: as §1
# Neu5Gc(a2-6)GalNAc = target: Neu5Gc(a2-6)GalNAc
# Summary of the method: as §1
# [19] = target: Neu5Gc(a2-8)Neu5Gc(a2-3)Gal(b1-4)GlcNAc(b1-3)Gal(b1-4)GlcNAc
# Summary of the method: as §1
binder,measurement,setting,value
B1,glycan array binding signal (z-score),GalNAc(b1-4)GlcNAc,2.94
same,glycan array binding signal (z-score),[1],-0.211
same,glycan array binding signal (z-score),GlcNAc(b1-3)Fuc,2.63
same,glycan array binding signal (z-score),[2],2.54
same,glycan array binding signal (z-score),[3],-0.128
same,glycan array binding signal (z-score),[4],-0.708
same,glycan array binding signal (z-score),[5],-0.214
same,glycan array binding signal (z-score),Kdn(a2-3)Gal(b1-3)GalNAc,2.84
same,glycan array binding signal (z-score),Kdn(a2-3)Gal(b1-4)Glc,-0.287
same,glycan array binding signal (z-score),[6],-0.427
same,glycan array binding signal (z-score),Man(a1-6)Man,4.8
same,glycan array binding signal (z-score),[7],0.038
same,glycan array binding signal (z-score),Neu5Ac(a2-3)Gal(b1-4)Glc,0.96
same,glycan array binding signal (z-score),[8],-0.062
same,glycan array binding signal (z-score),[9],-0.581
same,glycan array binding signal (z-score),[10],-0.51
same,glycan array binding signal (z-score),[11],-0.252
same,glycan array binding signal (z-score),[12],-0.416
same,glycan array binding signal (z-score),[13],0.232
same,glycan array binding signal (z-score),[14],-0.431
same,glycan array binding signal (z-score),[15],0.342
same,glycan array binding signal (z-score),[16],10.6
same,glycan array binding signal (z-score),[17],0.442
same,glycan array binding signal (z-score),[18],0.304
same,glycan array binding signal (z-score),Neu5Gc(a2-6)GalNAc,-0.419
same,glycan array binding signal (z-score),[19],-0.58
